Sampled rows, rich in hits. Any-hit rate of the full collection: about 3.7%.
B2AR arrestin = agonists driving beta-arrestin recruitment to human beta2-adrenergic receptor. P07550. beta-arrestin recruitment to beta2AR, cell-based reporter. Potency, µM (highest dose often 46.1 µM), for the others: at the top dose activation, hits mostly activators. 0.02% of 330,000 active. AID 492947;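 note: potency is the fitted concentration of half-maximal effect; 0% = DMSO controls and full agonism = EC100 isoproterenol or metaproterenol; nearly all actives have a fitted effect of over 65% in size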
Target sequence (P07550 whole entry, looked up): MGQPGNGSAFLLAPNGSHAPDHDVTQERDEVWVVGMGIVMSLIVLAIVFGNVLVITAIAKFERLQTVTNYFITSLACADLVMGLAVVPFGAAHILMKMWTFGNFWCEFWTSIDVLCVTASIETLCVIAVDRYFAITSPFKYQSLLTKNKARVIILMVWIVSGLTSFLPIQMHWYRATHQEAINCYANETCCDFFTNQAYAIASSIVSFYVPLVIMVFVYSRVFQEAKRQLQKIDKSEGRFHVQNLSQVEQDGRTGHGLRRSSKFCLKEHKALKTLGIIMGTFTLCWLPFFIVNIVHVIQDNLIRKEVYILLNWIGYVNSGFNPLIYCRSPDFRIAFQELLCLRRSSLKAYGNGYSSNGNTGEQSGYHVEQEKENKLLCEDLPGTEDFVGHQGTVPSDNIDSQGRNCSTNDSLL
BRCA1 expr act = BRCA1 expression activation | Potency, µM (doses to about 46.1 µM), without a hit: top-dose activation, actives largely listed as activators | MCF7-BRCA1-FFLuc reporter, luminescence, 48 h; response scale: scaled: vehicle 0%, 10 µM genistein 100% | 1.1% of 380,000 active; note: potency is the fitted concentration of half-maximal effect; nearly all actives have a fitted effect of over 80% in size
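First, MCF7-BRCA1-FFLuc cells (2000/well) attach for 2 h; next, compounds are pin-added and incubated 48 h at 37 °C; finally, luciferase reagent is added and luminescence read after 15 min.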
DRD3 agonist = activates the human D3 dopamine receptor; P35462; max activation, %; 0.58% of 410,000 active; AID 652048; D3R DiscoveRx beta-arrestin cells, luminescence, 90 min; in the data active = max activation above about 30%; note: 0% is about no effect
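Agonist mode: compounds and dopamine controls were applied to plated cells for 90 min at 37 degrees C after an overnight attachment at 1500 cells/well. Luminescent read-out followed 30 - 60 minutes at room temperature with DiscoveRx detection reagent.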
DRD3 antagonist = blocks the human D3 dopamine receptor; 2.5% of 360,000 active; max response, negative = inhibition, %; AID 652054; D3R cells, DiscoveRx beta-arrestin luminescence, antagonist mode; active compounds read low; P35462; in the data active = max response below about -50%; inconclusive = no clear call, values can overlap the other calls; note: % is set by controls: 0 for no effect and ±100 for the full control effect
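Cells plated overnight at 1500 cells/well, then exposed to library compounds with dopamine controls for 90 minutes at 37 degrees C. DiscoveRx reagent added for 30–60 minutes at room temperature; luminescence read, quantitative HTS format.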
RGS4 inhibitor = inhibitors of human regulator of G protein signaling 4; Transcreener GDP fluorescence polarization, RGS4-accelerated GTP hydrolysis; Potency, µM (top dose mostly 114 µM), for inactives: at the top dose activity change, negative = inhibition, most hits filed as inhibitors; 0.039% of 390,000 active; AID 504845; note: potency is the fitted concentration of half-maximal effect; % is set by controls: 0 for no effect and ±100 for the full control effect; nearly all actives have a fitted effect of over 75% in size
Target sequence (P49798 whole entry, looked up): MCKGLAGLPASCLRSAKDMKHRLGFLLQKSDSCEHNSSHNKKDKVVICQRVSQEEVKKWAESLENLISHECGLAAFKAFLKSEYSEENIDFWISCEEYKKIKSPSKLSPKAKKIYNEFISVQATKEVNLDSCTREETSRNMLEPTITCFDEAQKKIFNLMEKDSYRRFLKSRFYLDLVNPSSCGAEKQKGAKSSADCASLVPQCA
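MLSMR compounds (23 nl, pin-transferred) preincubated 10 min at room temperature with a 500nM (2x) first reagent, then RGS4 at 900nM (2x) plus Transcreener GDP mix added; fluorescence polarization (620/688 nm) read before and after 90 min at 30 °C.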
PTHR1 agonist = agonists of human PTHR1 parathyroid hormone receptor | Q03431 | 0.075% of 410,000 active | HEK293 GP2 PTHR1 cells, GloSensor cAMP luminescence, 1 h | Potency, µM (highest dose often 115 µM), inactives show at the highest dose activation, hits mostly activators | AID 743266; note: potency is the fitted concentration of half-maximal effect; nearly all actives have a fitted effect of over 55% in size
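HEK-293-derived GP2 cells expressing PTHR1 and a GloSensor cAMP reporter, 3,000/well, plated overnight, given luciferin plus IBMX (each 0.5 mM as added) for 1 h at 37 °C, then compound for 1 h at 37 °C. Luminescence was read after 15 min at room temperature.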
Starred values were filed as active, the others as inactive; i = inactive; ? = inconclusive; nt = not tested or not shown; [ ] = remark or other dose. Unless noted, calls come from the whole dose curve; as a rule, active = well fitted curve in the direction sought with a large enough effect; inconclusive = small, poorly fitted or top-dose-only effect, or another doubt; inactive = no such curve, though single readings can be large; an effect the other way counts as inactive or inconclusive.

SMILES	B2AR arrestin	BRCA1 expr act	DRD3 agonist	DRD3 antagonist	RGS4 inhibitor	PTHR1 agonist
CNCCCCOc1ccc(C(C)(C)C)cc1Cl	0%	-34%	-17	-50*	13%	?
CSC1=NC=C(C#N)C2=NC(c3c(Cl)cccc3Cl)NN12 (stereo not drawn)	nt	-38%	-2	2	nt	-4%
COCCNC(=S)N1CCN(c2nc3ccccc3s2)CC1	0%	30%	-6	-17	-2%	-46%
O=C(NCc1cccc(C(F)(F)F)c1)c1ccc2nc([C@H]3C[C@H](O)[C@@H](CO)O3)[nH]c2c1	nt	-2%	-2	3	nt	1%
COc1ccc([C@H]2CC(=O)C=C(c3cccc(C(C)C)c3)C2)cc1	0%	-20%	-56	-61*	-8%	-70%
CCCCCCCCC#Cc1nc(C)ccc1OC	8%	-10%	65*	15	6%	-40%
Cc1onc(-c2ccccc2)c1C(=O)OCC(=O)c1ccc(F)cc1	nt	-6%	2	-12	nt	-32%
CC(C)c1ccc(NC(=O)C2CC3CCC2C3)cc1 (stereo not drawn)	0%	6.3µM*	-2	6	-27%	-25%
CCOc1ccc(S(=O)(=O)Nc2cc(SCC(=O)O)c(O)c3ccccc23)cc1	0%	-89%	-16	-51*	?	i
CCOC(=O)C(=CNc1cccnc1Oc1ccc(C)c2c1CCC2)C(=O)OCC	1%	-64%	37*	67	-14%	-14%
COc1ccc(O)c(C(=O)CC(=O)c2ccncc2)c1	nt	5.6µM*	3	3	-7%	i
Cc1ccc(CSCc2nc3ccccc3[nH]2)cc1	0%	64%	3	-30	16%	?
COc1ccc2nc(NC(=O)CCNC(=O)c3ccccc3Cl)sc2c1	0%	20%	5	4	4%	i
CC(=O)Nc1cccc(-c2nnc(-c3ccccc3)o2)c1	0%	6.3µM*	-8	10	16%[11.4 µM]	-21%
Cc1ccc(NC(=O)CSc2nnc(COc3ccc(Cl)cc3)o2)cc1	nt	nt	6	nt	-1%	i
C/C(=N\Nc1cc(N2CCOCC2)ncn1)c1ccccc1	1%	1.8µM*	1	1	11%	-13%
COc1ccccc1C(=O)NCC(=O)N=Nc1c(O)n(C(C)C)c2ccccc12	0%	-5%	-15	-59*	13%	-20%
NC(=S)N/N=C\c1ccccc1OCc1ccccc1	0%	-42%	-5	-54*	-50%	i
O=C(Nc1ccccc1)N1CCC(c2ccccc2)C1 (stereo not drawn)	-1%	3.2µM*	-2	-8	3%	i
Cc1cccc(/C=C(\c2nc3ccccc3[nH]2)S(=O)(=O)c2ccccc2)c1	0%	-86%	-16	-62*	-29%	-35%
Cc1cccc(C(=O)OCC(=O)c2ccc3c(c2)OCO3)c1O	-1%	6.3µM*	8	11	10%	-50%
Cc1ccc(-n2cc(C(=O)O)c(=O)cc2C)c(C)c1	0%	15%	6	13	5%	i
CC1(C(=O)OCC(=O)Nc2ccc3ccccc3c2)CC1(Cl)Cl (stereo not drawn)	0%	32%	-9	-19	-1%	-32%
O=C(NCCN1CCC(n2c(=O)[nH]c3ccccc32)CC1)c1ccc(OC(F)(F)F)cc1	nt	10%	-12	-86*	nt	-65%
Cn1c(CN2CCCC2)c(C#N)c2ccccc21	4%	-7%	-12	-86*	-6%	-1%
SMILES	B2AR arrestin	BRCA1 expr act	DRD3 agonist	DRD3 antagonist	RGS4 inhibitor	PTHR1 agonist
O=C(O)c1cccc2cccnc12	0%	-11%	-3	-3	-15%[11.4 µM]	i
COc1cccc(OC)c1OCCCNC1CCCC1	0%	0%	-23	-55*	34%	?
Cc1oc(-c2cc(F)ccc2F)nc1CN1CCCN(C(=O)c2ccco2)CC1	0%	-16%	-16	-81*	0%	-1%
Cc1ccc(C)c(-n2cc(CN3CCCN(C=O)CC3)c(-c3ccccc3)n2)c1	-1%	1%	-6	-5	26%	-10%
CCCc1ccc(Oc2cc(Cl)nc(N)n2)cc1	0%	82%	0	-5	-6%	i
CC1CCCC(C)N1C(=O)COC(=O)c1cc(-c2cccs2)nn1-c1ccccc1 (stereo not drawn)	0%	2%	-17	-20	7%	i
OC(Cc1cccc(Br)c1)c1ncc(-c2ccccc2C(F)(F)F)[nH]1 (stereo not drawn)	nt	0%	4	10	nt	i
CCCCn1nnnc1C(c1cccs1)N1CCN(C/C=C/c2ccccc2)CC1 (stereo not drawn)	nt	-26%	-16	?	nt	-7%
C(=C\c1ccccc1)/CN1CCN(C(CCc2ccccc2)c2nnnn2C2CCCCC2)CC1 (stereo not drawn)	nt	-25%	-20	-59*	nt	-21%
CCN(CC)CCN1C(=O)c2ccccc2NC1c1ccc(OC)c(COc2ccc(NC(C)=O)cc2)c1 (stereo not drawn)	nt	-19%	nt	nt	3%	nt
COc1cc(/C=C/CN2CCC(C(=O)NC(c3ccc(F)cc3)c3ccc4ccccc4n3)CC2)ccc1OC(C)=O (stereo not drawn)	nt	-56%	-26	-110*	nt	-45%
COc1ccc(NC(=O)CN2CCC(C)CC2)c([N+](=O)[O-])c1	-1%	62%	-9	10	1%	-12%
OC(CN1CCN(c2ccccc2Cl)CC1)c1ccccc1 (stereo not drawn)	0%	13%	-2	-84*	8%	-6%
O=C(COc1ccc(Cl)cc1Cl)NC(=O)NC1CCCC1	0%	4µM*	-14	-5	12%	-21%
C1CCC(NC(=NC2C3CC4CC(C3)CC2C4)N2CCOCC2)CC1 (stereo not drawn)	nt	nt	nt	nt	0.34µM*	nt
O=C1CCC(C(=O)N(CCO)Cc2ccccc2)CN1CCc1cccc(F)c1 (stereo not drawn)	nt	2%	2	-5	nt	i
CC(=O)c1cnn(-c2ccc(Cl)c(Cl)c2Cl)c1C	0%	-12%	-2	-7	3%	-26%
CN1CCC(OC(=O)c2ccc(Br)cc2)CC1	nt	0%	-10	?	-13%	i
COCc1cc(=O)[nH]c(SCCS(=O)(=O)c2ccc(Cl)cc2Cl)n1	-1%	-36%	-8	-62*	-21%	i
O=S(=O)(c1cccc2ccccc12)N1CCN(c2ccc(Cl)c(Cl)c2)CC1	nt	15%	71*	nt	-4%	-9%

Bioassay records: PubChem, National Center for Advancing Translational Sciences (NCATS)
